Values joined by “and” are separate entries in the source; they are usually repeats but may differ in a detail not shown here. Equal entries are not always repeated. The campaign covered roughly 5,500 compounds. About 2,000 (36%) were called active. Inconclusive results (about 18%) are left out. No stated cut-off is given here; in the data, active means normalized growth mostly below about 0.91 (no sharp cut-off); inconclusive means no clear call, values can overlap the other calls; inactive means mostly above about 0.92. The list shows a part of the results.
Assay: chemical genetic growth profiling, strain panel (AID 1159580);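 further: tested at 20 µM; growth read once vehicle control cultures reached saturation at 30 °C; 1 = growth at the plate median or of vehicle wells; lower values mean less growth of the strain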
Settings: growth OD

Measured: normalized growth

Cn1c(=O)c2[nH]cnc2n(C)c1=O
inactive: S. cerevisiae deletion strains, locus YJR066W, strain TOR1, hits give low values 0.959 | S. cerevisiae deletion strains, locus YKL009W, strain mrt4, hits give low values 0.98 | S. cerevisiae deletion strains, locus YKL068W, hits give low values 0.992 | S. cerevisiae deletion strains, locus YKL085W, strain MDH1 (second series), hits give low values 0.982 | S. cerevisiae deletion strains, locus YKL085W, strain MDH1, hits give low values 0.982 | S. cerevisiae deletion strains, locus YKL160W, strain elf1, hits give low values 1.04 | S. cerevisiae deletion strains, locus YKL190W, strain CNB1, hits give low values 0.996 | S. cerevisiae deletion strains, locus YKR001C, strain vps1, hits give low values 0.971 | S. cerevisiae deletion strains, locus YKR026C, strain gcn3, hits give low values 1.01 | S. cerevisiae deletion strains, locus YKR091W, strain srl3, hits give low values 1.02 | S. cerevisiae deletion strains, locus YLL001W, strain dnm1, hits give low values 1.01 | S. cerevisiae deletion strains, locus YLL026W, hits give low values 1.02 | S. cerevisiae deletion strains, locus YLL041C, strain sdh2, hits give low values 1.01 | S. cerevisiae deletion strains, locus YLR027C, strain aat2, hits give low values 1.02 | S. cerevisiae deletion strains, locus YLR039C, strain RIC1, hits give low values 0.982 | S. cerevisiae deletion strains, locus YLR058C, strain SHM2, hits give low values 0.988 | S. cerevisiae deletion strains, locus YLR102C, strain apc9, hits give low values 0.977 | S. cerevisiae deletion strains, locus YLR113W, strain HOG1, hits give low values 0.99 | S. cerevisiae deletion strains, locus YLR221C, strain rsa3, hits give low values 1.02 | S. cerevisiae deletion strains, locus YLR258W, strain gsy2, hits give low values 1.02 | S. cerevisiae deletion strains, locus YLR262C, strain YPT6 (second series), hits give low values 1 | S. cerevisiae deletion strains, locus YLR262C, strain YPT6, hits give low values 0.993 | S. cerevisiae deletion strains, locus YLR268W, strain sec22, hits give low values 0.941 | S. cerevisiae deletion strains, locus YLR320W, strain mms22, hits give low values 1.01 | S. cerevisiae deletion strains, locus YLR330W, strain CHS5, hits give low values 0.992 | S. cerevisiae deletion strains, locus YLR342W, strain FKS1 (second series), hits give low values 0.99 | S. cerevisiae deletion strains, locus YLR342W, strain FKS1, hits give low values 1.02 | S. cerevisiae deletion strains, locus YLR357W, strain rsc2, hits give low values 1.01 | S. cerevisiae deletion strains, locus YLR370C, strain arc18, hits give low values 1.03 | S. cerevisiae deletion strains, locus YLR371W, strain rom2, hits give low values 0.968 | S. cerevisiae deletion strains, locus YLR384C, strain iki3, hits give low values 1.01 | S. cerevisiae deletion strains, locus YLR418C, strain cdc73, hits give low values 0.971 | S. cerevisiae deletion strains, locus YML016C, strain PPZ1, hits give low values 0.989 | S. cerevisiae deletion strains, locus YML032C, strain rad52, hits give low values 0.971 | S. cerevisiae deletion strains, locus YML120C, strain ndi1, hits give low values 1.02 | S. cerevisiae deletion strains, locus YML124C, strain tub3, hits give low values 0.969 | S. cerevisiae deletion strains, locus YMR058W, strain fet3, hits give low values 1.02 | S. cerevisiae deletion strains, locus YMR078C, strain ctf18, hits give low values 0.975 | S. cerevisiae deletion strains, locus YMR125W, strain sto1, hits give low values 1.01 | S. cerevisiae deletion strains, locus YMR129W, hits give low values 1.01 | S. cerevisiae deletion strains, locus YMR205C, strain PFK2, hits give low values 1.04 | S. cerevisiae deletion strains, locus YMR223W, strain ubp8, hits give low values 0.984 | S. cerevisiae deletion strains, locus YMR231W, strain pep5, hits give low values 1.02 | S. cerevisiae deletion strains, locus YMR263W, strain SAP30, hits give low values 0.996 | S. cerevisiae deletion strains, locus YMR307W, strain GAS1, hits give low values 0.992 | S. cerevisiae deletion strains, locus YNL067W, strain RPL9B, hits give low values 0.993 | S. cerevisiae deletion strains, locus YNL071W, strain lat1, hits give low values 1.03 | S. cerevisiae deletion strains, locus YNL128W, strain TEP1, hits give low values 0.985 | S. cerevisiae deletion strains, locus YNL153C, strain GIM3, hits give low values 0.988 | S. cerevisiae deletion strains, locus YNL175C, strain NOP13, hits give low values 0.995 | S. cerevisiae deletion strains, locus YNL183C, strain NPR1, hits give low values 0.955 | S. cerevisiae deletion strains, locus YNL197C, strain WHI3, hits give low values 1 | S. cerevisiae deletion strains, locus YNL209W, strain ssb2, hits give low values 1.02 | S. cerevisiae deletion strains, locus YNL224C, strain SQS1, hits give low values 0.99 | S. cerevisiae deletion strains, locus YNL233W, strain BNI4, hits give low values 0.993 | S. cerevisiae deletion strains, locus YNL248C, strain rpa49, hits give low values 1.05 | S. cerevisiae deletion strains, locus YNL250W, strain rad50, hits give low values 0.979 | S. cerevisiae deletion strains, locus YNL271C, strain bni1, hits give low values 0.967 | S. cerevisiae deletion strains, locus YNL298W, strain CLA4, hits give low values 0.965 | S. cerevisiae deletion strains, locus YNL307C, strain MCK1, hits give low values 0.971 | S. cerevisiae deletion strains, locus YNL322C, strain KRE1 (second series), hits give low values 1.01 | S. cerevisiae deletion strains, locus YNR049C, strain mso1, hits give low values 1.02 | S. cerevisiae deletion strains, locus YNR052C, strain pop2, hits give low values 0.971 | S. cerevisiae deletion strains, locus YOL006C, strain TOP1, hits give low values 1.01 | S. cerevisiae deletion strains, locus YOL012C, strain htz1 0.812 | S. cerevisiae deletion strains, locus YOL147C, strain pex11, hits give low values 0.973 | S. cerevisiae deletion strains, locus YOR001W, strain rrp6, hits give low values 0.994 | S. cerevisiae deletion strains, locus YOR061W, strain CKA2, hits give low values 0.988 | S. cerevisiae deletion strains, locus YOR069W, strain VPS5, hits give low values 0.982 | S. cerevisiae deletion strains, locus YOR070C, strain gyp1, hits give low values 1.04 | S. cerevisiae deletion strains, locus YOR080W, strain dia2, hits give low values 1 | S. cerevisiae deletion strains, locus YOR083W, strain WHI5 (second series), hits give low values 1.01 | S. cerevisiae deletion strains, locus YOR083W, strain WHI5, hits give low values 1.03 | S. cerevisiae deletion strains, locus YOR106W, strain vam3, hits give low values 1.05 | S. cerevisiae deletion strains, locus YOR136W, strain idh2, hits give low values 0.986 | S. cerevisiae deletion strains, locus YOR144C, strain elg1, hits give low values 0.981 | S. cerevisiae deletion strains, locus YOR184W, strain ser1, hits give low values 0.97 | S. cerevisiae deletion strains, locus YOR231W, strain MKK1, hits give low values 0.979 | S. cerevisiae deletion strains, locus YOR265W, strain rbl2, hits give low values 1.01 | S. cerevisiae deletion strains, locus YOR270C, strain vph1, hits give low values 1.05 | S. cerevisiae deletion strains, locus YOR290C, strain snf2, hits give low values 1.05 | S. cerevisiae deletion strains, locus YOR316C, strain cot1, hits give low values 0.969 | S. cerevisiae deletion strains, locus YPL051W, strain arl3, hits give low values 1.04 | S. cerevisiae deletion strains, locus YPL078C, strain atp4, hits give low values 1.04 | S. cerevisiae deletion strains, locus YPL106C, strain sse1, hits give low values 1.05 | S. cerevisiae deletion strains, locus YPL240C, strain hsp82, hits give low values 1.02 | S. cerevisiae deletion strains, locus YPL241C, strain CIN2, hits give low values 0.992 and 1 | S. cerevisiae deletion strains, locus YPL256C, strain CLN2, hits give low values 0.97 | S. cerevisiae deletion strains, locus YPR119W, strain clb2, hits give low values 0.986 | S. cerevisiae deletion strains, locus YPR141C, strain kar3, hits give low values 0.961 | S. cerevisiae deletion strains, locus YPR163C, strain tif3, hits give low values 0.965 | S. cerevisiae deletion strains, locus YPR167C, strain met16, hits give low values 0.977 | S. cerevisiae deletion strains, strain wtn01, hits give low values 0.953 | S. cerevisiae strains, strain wild type, hits give low values 1

— PubChem BioAssay AID1159580 (chemical genetic matrix, 2015)
